Data as given in PubChem BioAssay (NCI).
About 79,000 compounds went through this panel and 15% of them were active in at least one assay; those are over-represented in the sample as a whole. Active and inactive are the calls of the source. Rule as the data show it: active = growth inhibition above about 70%; inactive = the rest.

Columns and labels:
[1] = NCI Yeast Anticancer Drug Screen. Data for the wt1 strain (AID 149);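 also: 0% = growth of vehicle-treated wt1 cultures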; conditions: S. cerevisiae wt1 strain (SPY 50644) growth inhibition, stronger effect = higher value
Summary of the method: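 Growth inhibition read against vehicle controls after compound exposure of the wt1 yeast strain.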

[2] = NCI Yeast Anticancer Drug Screen. Data for the rad50EPP+ strain (AID 151);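 also: 0% = growth of vehicle-treated control cultures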; conditions: S. cerevisiae rad50 mutant strain, stronger effect = higher value
Summary of the method: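 Exposing the rad50EPP+ strain to each compound, growth was compared with vehicle-only cultures to give inhibition.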

[3] = NCI Yeast Anticancer Drug Screen. Data for the mgt1 strain (AID 153); conditions: S. cerevisiae mgt1 mutant growth inhibition, stronger effect = higher value
Summary of the method: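 Genetically defined yeast (mgt1) treated with compound; inhibition of growth expressed against vehicle-treated controls.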

[4] = NCI Yeast Anticancer Drug Screen. Data for the rad50 strain (AID 155);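 also: 0% = growth of vehicle-only cultures of the same strain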; conditions: S. cerevisiae rad50 strain growth inhibition, stronger effect = higher value
Summary of the method: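 Readout: growth inhibition relative to vehicle-treated cultures. Compound exposure was carried out in a genetically defined yeast strain deficient in DNA damage repair.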

[5] = NCI Yeast Anticancer Drug Screen. Data for the mec2-1 strain (AID 157); conditions: S. cerevisiae mec2-1 strain, stronger effect = higher value
Summary of the method: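 Readout is yeast growth inhibition, normalised to vehicle-treated controls, in the mec2-1 strain exposed to compound.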

[6] = NCI Yeast Anticancer Drug Screen. Data for the rad14 strain (AID 159);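 also: 0% = growth of vehicle-treated control cultures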; conditions: S. cerevisiae rad14 strain growth inhibition, stronger effect = higher value
Summary of the method: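 Growth inhibition vs vehicle controls; genetically altered yeast strain (DNA damage repair defect) treated with test compounds.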

[7] = NCI Yeast Anticancer Drug Screen. Data for the sgs1 mgt1 strain (AID 161);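 also: 0% = growth of cultures given vehicle only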; conditions: S. cerevisiae sgs1 mgt1 strain, stronger effect = higher value
Summary of the method: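 This yeast growth screen uses a strain with defined DNA-repair lesions; compound-treated growth is compared with vehicle-treated growth.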

[8] = NCI Yeast Anticancer Drug Screen. Data for the CLN2oe strain (AID 163);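 also: 0% = growth of vehicle-only control cultures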; conditions: S. cerevisiae CLN2oe strain, stronger effect = higher value
Summary of the method: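 Values reflect how much compound exposure reduced yeast growth, referenced to vehicle-exposed cells. Assay organism is a strain with a defined genetic change affecting cell-cycle control.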

[9] = NCI Yeast Anticancer Drug Screen. Data for the cln2 rad14 strain (AID 165);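 also: 0% = growth equal to vehicle treated cultures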; conditions: S. cerevisiae cln2 rad14 strain, stronger effect = higher value
Summary of the method: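 Relative to vehicle controls, growth inhibition of compound-treated cln2 rad14 yeast was recorded.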

[10] = NCI Yeast Anticancer Drug Screen. Data for the bub3 strain (AID 167); conditions: S. cerevisiae bub3 mutant strain, stronger effect = higher value
Summary of the method: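 Readout: yeast growth inhibition, expressed relative to vehicle-only wells. The test organism is a mutant strain from a panel with lesions in DNA repair or checkpoint genes.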

[11] = NCI Yeast Anticancer Drug Screen. Data for the wt2 strain (AID 169);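 also: 0% = growth of vehicle-treated yeast cultures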; conditions: S. cerevisiae wt2 strain growth inhibition, stronger effect = higher value
Summary of the method: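 Values express reduction in yeast growth under compound treatment, referenced to vehicle-treated cells.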

[12] = NCI Yeast Anticancer Drug Screen. Data for the mlh1 strain (AID 171);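 also: 0% = growth of vehicle-treated control cultures of the same strain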; conditions: S. cerevisiae mlh1 strain growth inhibition, stronger effect = higher value
Summary of the method: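 Steps: expose the defined-mutant yeast strain to compound; expose a parallel culture to vehicle; measure growth; express compound effect as inhibition relative to the vehicle culture.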

[13] = NCI Yeast Anticancer Drug Screen. Data for the sgs1 strain (AID 173);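 also: 0% = growth of vehicle-only control cultures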; conditions: S. cerevisiae sgs1 mutant, stronger effect = higher value
Summary of the method: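 Treat defined-mutant yeast with compound; measure growth; calculate inhibition relative to vehicle-treated cells.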

[14] = NCI Yeast Anticancer Drug Screen. Data for the mlh1 rad18 strain (AID 175); conditions: S. cerevisiae mlh1 rad18 strain growth inhibition, stronger effect = higher value
Summary of the method: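 Test agents were incubated with a yeast strain of defined genotype (DNA damage repair defect). Inhibition of growth was derived by comparison with vehicle-exposed cultures.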

[15] = NCI Yeast Anticancer Drug Screen. Data for the rad18 strain (AID 177); conditions: S. cerevisiae rad18 mutant growth inhibition, stronger effect = higher value
Summary of the method: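 A genetically defined yeast mutant impaired in DNA damage repair was treated with test compounds, then its growth was measured against cultures receiving vehicle alone.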

[16] = at 5.0 µM (retest, dose inferred, filed as 0.5)
[17] = at 50.0 µM (retest, dose inferred, filed as 5.0)

Measured: growth inhibition

NC(=NCc1ccccc1)N/N=C\c1ccnc2ccccc12
inactive: [1]; at 1.2 µM -1% | [1]; at 3.7 µM -1% | [1]; at 11.0 µM -2% | [1]; at 33.0 µM 0% | [1]; at 100.0 µM 2% | [2]; at 1.2 µM -2% | [2]; at 3.7 µM 0% | [2]; at 11.0 µM 1% | [2]; at 33.0 µM 1% | [2]; at 100.0 µM 4% | [3]; at 1.2 µM -4% | [3]; at 3.7 µM -3% | [3]; at 11.0 µM 0% | [3]; at 33.0 µM 3% | [4]; at 1.2 µM 1% | [4]; at 3.7 µM 2% | [4]; [16] -2% | [4]; at 11.0 µM 4% | [4]; at 33.0 µM 7% | [4]; [17] 46% | [4]; at 50.0 µM 36% | [4]; at 100.0 µM 39% | [5]; at 1.2 µM -1% | [5]; at 3.7 µM 0% | [5]; [16] 2% | [5]; at 11.0 µM -1% | [5]; at 33.0 µM 7% | [5]; [17] 56% | [5]; at 50.0 µM 48.8% | [5]; at 100.0 µM 27% | [6]; at 1.2 µM 0% | [6]; at 3.7 µM 3% | [6]; at 11.0 µM 12% | [6]; at 33.0 µM 36% | [6]; at 100.0 µM 61% | [7]; [16] -6% | [7]; at 50.0 µM 66.3% | [8]; at 1.2 µM -6% | [8]; at 3.7 µM -6% | [8]; at 11.0 µM 1% | [8]; at 33.0 µM 22% | [9]; [16] 9% | [9]; [17] 62% | [9]; at 50.0 µM 21.1% | [10]; at 1.2 µM 0% | [10]; at 3.7 µM 0% | [10]; [16] -5% | [10]; at 11.0 µM 1% | [10]; at 33.0 µM 13% | [10]; [17] 60% | [10]; at 50.0 µM 22.4% | [10]; at 100.0 µM 56% | [11]; at 1.2 µM -2% | [11]; at 3.7 µM -3% | [11]; at 11.0 µM -1% | [11]; at 33.0 µM -1% | [11]; at 100.0 µM 38% | [12]; at 1.2 µM -2% | [12]; at 3.7 µM -1% | [12]; at 11.0 µM 2% | [12]; at 33.0 µM 10% | [12]; at 100.0 µM 52% | [13]; at 1.2 µM -1% | [13]; at 3.7 µM 0% | [13]; at 11.0 µM 1% | [13]; at 33.0 µM 13% | [13]; at 100.0 µM 61% | [14]; [16] 3% | [14]; [17] -21% | [14]; at 50.0 µM 44.4% | [15]; at 1.2 µM -2% | [15]; at 3.7 µM -3% | [15]; at 11.0 µM 0% | [15]; at 33.0 µM 5% | [15]; at 100.0 µM 28%
active: [3]; at 100.0 µM 76% | [7]; [17] 75% | [8]; at 100.0 µM 70%
